This is a sample that favours compounds with a hit; in the whole collection about 7.7% have one here.
HCMV antiviral = inhibitors of human cytomegalovirus; activity change, negative = inhibition, % at 57.5 µM; HFF cells, HCMV-luciferase reporter, 72 h; hits give low values; actives 4.5% (n = 410,000); in the data active means activity change below about -60%; inconclusive means no clear call, values can overlap the other calls; inactive means above about -39%
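Two-dose cell screen: HFF monolayers treated with compounds and infected with luciferase-expressing HCMV at 1 PFU/cell, 72 h at 37C, then lysed for luciferase measurement.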
TbPYK inhibitor = inhibitors of Trypanosoma brucei pyruvate kinase; TbPYK enzyme, Kinase-Glo Plus ATP luminescence, 45 min; Potency, µM (series often up to 76.8 µM), for inactives: top-dose activity, negative = inhibition, usual class: inhibitors; actives 0.12% (n = 410,000); further: potency means the concentration at half of the fitted maximal effect; nearly all actives have a fitted effect of over 50% in size
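Luminescent Kinase-Glo Plus end-point after 45 min room-temperature reaction of T. brucei pyruvate kinase started with 130 uM ADP (final). Buffer TEA 50 mM pH 7.2 with KCl, MgCl2, BSA, Tween-20; titration-based qHTS with fitted concentration-effect curves.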
FMDV inh = blocks foot and mouth disease virus. FMDV antiviral cell-based qHTS. Potency, µM (doses to about 57.9 µM), for the others: at the top dose activity change, negative = inhibition, most hits filed as inhibitors. actives 1.2% (n = 410,000). AID 1159524; calls by dose curve; tested in HEK293T cells; further: read-out not given here; potency means the concentration at half of the fitted maximal effect; nearly all actives have a fitted effect of over 45% in size
RE007 growth inh = less growth of the S. pombe RE007 Vpr strain; S. pombe RE007 Vpr strain, BacTiter-Glo ATP luminescence, 24 h; Potency, µM (titrated, usually from 92.2 µM), for inactives: top-dose activity change, negative = less growth, actives largely listed as inhibitors; actives 0.21% (n = 360,000); AID 651644; active means well fitted falling curve with a large enough effect; inconclusive means small, poorly fitted or top-dose-only effect; inactive means no such curve, though single readings can be large or run the other way; further: potency means the concentration at half of the fitted maximal effect; nearly all actives have a fitted effect of over 50% in size
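Fission yeast RE007 carrying one integrated HIV-1 vpr copy, seeded at OD 0.01 in PMG+AL medium with 23 nL pinned compound. Grown 24 h at 30 degrees; viability read by BacTiter-Glo luminescence after 5 min.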
FBPA Giardia inh = Giardia lamblia aldolase inhibition | actives 0.71% (n = 290,000) | purified Giardia FBPA | A8B2U2 | Potency, µM (doses to about 59.6 µM), for the others: at the top dose activity, negative = inhibition, most hits filed as inhibitors; further: potency means the concentration at half of the fitted maximal effect; nearly all actives have a fitted effect of over 55% in size
Target sequence (A8B2U2 whole entry, looked up): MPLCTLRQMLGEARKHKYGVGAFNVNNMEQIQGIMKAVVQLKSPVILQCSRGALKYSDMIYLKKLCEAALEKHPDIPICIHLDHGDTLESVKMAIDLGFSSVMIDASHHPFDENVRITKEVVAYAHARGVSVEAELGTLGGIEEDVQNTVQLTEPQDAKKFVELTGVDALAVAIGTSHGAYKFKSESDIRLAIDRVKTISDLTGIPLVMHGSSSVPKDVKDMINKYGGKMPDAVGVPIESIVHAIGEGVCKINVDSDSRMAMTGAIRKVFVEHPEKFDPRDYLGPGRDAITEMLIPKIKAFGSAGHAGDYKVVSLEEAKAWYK
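40 nM FBPA preincubated 10 min at RT with compound (up to 57.5 uM final), then substrate plus GAPDH/TPI/NAD/arsenate coupling and diaphorase/resazurin added. Fluorescence read after 20 min at RT, 525/598 nm.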
Sm TGR inh = inhibitors of Schistosoma mansoni thioredoxin glutathione reductase. purified TGR, DTNB reduction, TNB absorbance 405 nm. Potency, µM (highest dose often 114 µM), for the others: at the top dose activity change, negative = inhibition, usual class: inhibitors. actives 3% (n = 360,000). AID 485364; further: potency means the concentration at half of the fitted maximal effect; nearly all actives have a fitted effect of over 60% in size
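TGR 20 nM + NADPH 100 uM (dispensed conc.), cpd preinc 15 min RT; start with NADPH (500 uM addition) then DTNB (15 mM addition). Kinetic TNB absorbance, 405 nm filter. Four-parameter Hill fit across titration.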
Starred values were filed as active, the others as inactive; u = inconclusive; x = no result given; ! = repeats disagree; [ ] = remark or other dose. Unless noted, the call rests on the fitted dose curve; in most records, active means well fitted curve in the direction sought with a large enough effect; inconclusive means small, poorly fitted or top-dose-only effect, or another doubt; inactive means no such curve, though single readings can be large; an effect the other way counts as inactive or inconclusive. On the % scale 0 is the no-effect control and ±100 the full control effect.

SMILES	HCMV antiviral	TbPYK inhibitor	FMDV inh	RE007 growth inh	FBPA Giardia inh	Sm TGR inh
BrC(=C\c1ccccc1)/C=N/n1cnnc1	-99*	1%	u	-6%	1%	-16%
CC(=O)Nc1cccc(S(=O)(=O)N2CCCCCC2)c1	-100*	0%	9%	-8%	6%	6%
CSCC[C@H](NC(=O)[C@@H]1CCCN1C(=O)CNC(=O)[C@H](CCCCN)NC(=O)[C@H](Cc1cnc[nH]1)NC(=O)[C@H](CO)NC(=O)[C@H](CC(C)C)NC(=O)[C@H](CCCN=C(N)N)NC(=O)[C@@H]1CCCN1C(=O)[C@H](CCCN=C(N)N)NC(=O)[C@@H]1CCC(=O)N1)C(=O)N1CCC[C@H]1C(=O)N[C@@H](Cc1ccccc1)C(=O)O	x	x	x	x	8%	x
COc1ccc(-c2nc3ccc(C)cn3c2NCc2ccccc2)cc1SC1CCCCC1	x	2%	20µM*	u	x	-14%
COc1cc(Nc2nc(-c3ccccc3)c3cc(C)ccc3n2)cc(OC)c1OC	97	-13%	u	4%	-21%	40µM*
CN(C)c1ccc(/C=N/NC(=O)c2ccccc2O)o1	114	u	29%	-6%	-22%	22µM*
CCCCn1nc(C(=O)NCC(c2cccs2)N2CCOCC2)c2ccccc2c1=O (centres undefined)	u	4%	32µM*	4%	x	-1%
O=C(CNC(=S)NC(=O)C1CCCCC1)c1ccccc1	-79*	-3%	43%	11%	3%	-1%
CCOC(=O)N1CCN(Cc2c(O)ccc3ccccc23)CC1	14	4%	0%	-20%	-6%	0.28µM*
OCC1COC(c2ccccc2)=N1 (centres undefined)	69	x	x	x	x	x
COC(=O)c1cc(NC(=O)Nc2cccc(Cl)c2)ccc1Cl	-99*	-10%	x	0%	-8%	2%
Cc1c(NC(=O)C(F)(F)F)ccc2nc3c(=O)n(C)c(=O)n(C)c3nc12	-37	-1%	0%	x	x	0%
Cc1ccc(NC(=O)N2CCN3CCCCC3C2)cc1C (centres undefined)	-26	1%	22%	x	x	3%
O=C1c2cccc3c2[C@@H](CCC3)CN1[C@@H]1CN2CCC1CC2	x	1%	x	x	x	x
CCN(CC)S(=O)(=O)c1ccc(N2CCOCC2)c(NC(=O)c2cc3ccccc3o2)c1	-73*	3%	0%	11%	x	x
COc1ccc2nc(SCC(=O)N3CC(=O)Nc4ccccc43)c(C#N)cc2c1	-100*	-3%	-20%	5%	-11%	-13%
Cc1ccc(CNC(=O)c2ccc(CS(=O)(=O)c3ccccc3)o2)cc1	-61*	1%	u	2%	x	-14%
Cc1nc(S(=O)(=O)N2CCOCC2)c(C#N)c(C)c1Cl	-105*	-4%	-5%	-3%	4%	11%
CCOc1ccc(NC(=O)Nc2cccn(Cc3ccccc3)c2=O)cc1	-84*	-4%	u	15%	u	x
O=c1c(-c2ccc(Cl)cc2)nc2cnc(Nc3ccccc3)nc2n1C[C@H]1CCCO1	x	x	-8%	x	7%	x
CCN(CC)c1ccc(C(=O)NCc2nc3cccnc3n2Cc2ccc(C)cc2)cc1	-31	-8%	0%	x	x	-2%
Cc1ccccc1S(=O)(=O)N(C)C[C@@H]1OCc2cn(nn2)CCCC(=O)N([C@@H](C)CO)C[C@H]1C	5	x	x	x	x	x
C=C1CCC2[C@](C)(CO)[C@H](O)CC[C@@]2(C)[C@@H]1/C=C/C1=CCOC1=O (some centres undefined)	-17	4%	u	-3%	x	u
CC(=O)Nc1ccc2c(CSc3nnc(-c4cccnc4)n3-c3ccc(C)cc3C)cc(=O)oc2c1	-20	-11%	-11%	-8%	3%	-13%
Cc1ccc(C)n1C1C(=O)N(Cc2ccc(C(C)C)cc2)c2c(F)cccc21 (centres undefined)	-19	x	x	x	x	x
SMILES	HCMV antiviral	TbPYK inhibitor	FMDV inh	RE007 growth inh	FBPA Giardia inh	Sm TGR inh
COc1ccc(NC(=O)CSC2=Nc3ccccc3C3=NC(CCC(=O)NCCc4ccccc4)C(=O)N23)c(OC)c1 (centres undefined)	-37	-14%	u	x	x	13%
CC(C)(C)C(=O)Nc1ccc(NC(=O)c2ccco2)nc1	-96*	-18%	6.3µM*	10%	2%	-8%
COc1ccc(-c2c(C)oc3c(CN4CCN(C)CC4)c(O)ccc3c2=O)cc1	-63*	0%	-10%	-1%	8%	0%
Cc1ccc(CCNC(=O)CS(=O)Cc2nc(-c3ccccc3C)oc2C)cc1 (centres undefined)	-10	-1%	-8%	x	x	-23%
COc1cc(/C=C2\C(=O)NC(=O)N(c3ccccc3)C2=O)cc(OC)c1O	-27	u	2%	6%	10µM*	87%
O=C(C(Cl)Cl)N1CCN(Cc2ccc3c(c2)OCO3)CC1	-74*	-8%	-7%	2%	-2%	1%
Cc1ccccc1S(=O)(=O)Cc1ccc(C(=O)NC(C)c2ccccc2)o1 (centres undefined)	-38	3%	-5%	-6%	6%	-15%
CC(C)Cc1nc2cc(NS(=O)(=O)N(C)C)cc(C(=O)N3CCOCC3)c2n1C	x	x	26%	x	x	x
COc1ccc(NC(=O)/C(C#N)=C/c2c(C)nn(-c3ccc(F)cc3)c2Cl)cc1Cl	-21	2%	u	-8%	-5%	0%
C=CCn1c(Cc2c[nH]c3ccccc23)n[nH]c1=S	4	13µM*	x	6%	-9%	12%
Cc1ccc(S(=O)(=O)Cc2nc(-c3ccc(C(=O)NCc4ccccc4F)cc3)oc2C)cc1	x	x	x	x	x	7.9µM*
CN(C)C(=O)[C@H]1C[C@@H]1[C@H](NC(=O)OCc1ccccc1)c1ccccc1	x	x	x	x	7%	x
O=C(O)c1ccccc1C(=O)Nc1ccc(Oc2ccccc2)cc1	-16	1%	21%	-2%	13%	-1%
COc1cc(/C=N/Nc2ccc(F)cc2F)cc(OC)c1O	26	u	10%	2%	u	25µM*
N#Cc1cccc(NC(=O)COc2ccc(-n3ccnc3)cc2)c1	-26	10%	28µM*	3%	0%	-1%
Cc1nsc(Nc2ccc([N+](=O)[O-])cc2)c1C#N	-64*	-10%	-9%	-11%	3%	9%
Cc1c(Cl)cccc1NC(=O)Nc1nnc(N(C)Cc2ccccc2)s1	-13	0%	-17%	x	x	7%
Cc1ccccc1C(=O)Nc1ccc(OCc2cc(=O)n3cccc(C)c3n2)cc1	-11	5%	-17%	x	x	8%
Cc1ccc(NC(=O)N2CCc3c(sc4c3CCCC4)C2c2ccccc2)cc1F (centres undefined)	17	-10%	4%	x	x	3%
Cc1noc(C)c1C(=O)N1CCC2(CCCN(C(c3ccccc3)c3ccccc3)C2)CC1	x	16%	-24%	x	4%	x
O=C(c1ccc(Cl)cc1)n1nc(-c2ccccc2)nc1NCc1ccco1	-31	0%	14%	x	x	0%
CCOc1ccc2[nH]c(=O)c(CN(CCN3CCCC3)C(=S)Nc3ccccc3OCC)cc2c1	-64*	-6%	-16%	-15%	-14%	-12%
